From PubChem BioAssay come the findings set out here.

A short description of assay [1]: circadian clock period modulators, cell-based, LOPAC library, luminescence reporter (AID 2774).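 Note: values are relative to mean of DMSO wells on each plate.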 The settings on record: circadian reporter cells, at 7 µM, actives lie on both sides.
Assay [2] has as its system Hepatitis C virus NS3 helicase. Description: HCV NS3 helicase inhibitors, primary screen, biochemical, fluorescence polarization, LOPAC1280 library (AID 687035; in the data active = inhibition above about 37%). Conditions: Purified HCV NS3 helicase, Cy5-dT15 ssDNA binding fluorescence polarization; stronger effect = higher value; concentration not given here. (In general: Fluorescence polarisation rises when a labelled molecule tumbles more slowly, as on binding a larger partner.)

Assay [3] in a line: Cy5 fluorescence quenching or enhancement artefacts, artefact control for HCV NS3 helicase inhibitor project, biochemical, LOPAC1280 (AID 687037). Conditions: Cy5-DNA-NS3h complex fluorescence interference counterscreen. On the technique in general: Counterscreens check selectivity or assay interference.
Assay [4] in a line: phospholipid biosynthesis inhibitors in animal cells, primary screen, cell-based, LOPAC library, screen 4 (AID 1347384). Conditions: phospholipid biosynthesis inhibition screen, at 10 µM.
The nature of assay [5]: reducers of polyQ inclusions in PC12 cells, cell-based, NGF-treated PC12, GFPQ80 (AID 1614).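 Note: lower means fewer inclusions and 0 means no inclusions at all.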 Conditions: PC12 NGF-treated GFP-polyQ80 inclusion reduction.
For assay [6], the target named is ATP-dependent translocase ABCB1 (Homo sapiens) (UniProt P08183). In words: MDR1 (ABCB1) efflux transporter inhibition, cell-based (AID 377; in the data active = fluorescence slope change above about 50%). The settings on record: MDR1-expressing cells, fluorescent substrate accumulation slope; stronger effect = higher value; concentration not given here.
In assay [7] the test system is Neuropilin-2 / VEGF-C interaction (human). Description: inhibitors of NRP2–VEGF-C binding, biochemical, microplate binding format, z-score (AID 743281). Conditions: microplate NRP2/VEGF-C binding assay; stronger effect = lower value.

The structures appear in SMILES notation. Records with an inconclusive call do not appear. Active and inactive are the calls of the source. Unless noted, the rule behind the calls is not given here.

ATP-dependent translocase ABCB1 (Homo sapiens), sequence (P08183 whole entry, looked up): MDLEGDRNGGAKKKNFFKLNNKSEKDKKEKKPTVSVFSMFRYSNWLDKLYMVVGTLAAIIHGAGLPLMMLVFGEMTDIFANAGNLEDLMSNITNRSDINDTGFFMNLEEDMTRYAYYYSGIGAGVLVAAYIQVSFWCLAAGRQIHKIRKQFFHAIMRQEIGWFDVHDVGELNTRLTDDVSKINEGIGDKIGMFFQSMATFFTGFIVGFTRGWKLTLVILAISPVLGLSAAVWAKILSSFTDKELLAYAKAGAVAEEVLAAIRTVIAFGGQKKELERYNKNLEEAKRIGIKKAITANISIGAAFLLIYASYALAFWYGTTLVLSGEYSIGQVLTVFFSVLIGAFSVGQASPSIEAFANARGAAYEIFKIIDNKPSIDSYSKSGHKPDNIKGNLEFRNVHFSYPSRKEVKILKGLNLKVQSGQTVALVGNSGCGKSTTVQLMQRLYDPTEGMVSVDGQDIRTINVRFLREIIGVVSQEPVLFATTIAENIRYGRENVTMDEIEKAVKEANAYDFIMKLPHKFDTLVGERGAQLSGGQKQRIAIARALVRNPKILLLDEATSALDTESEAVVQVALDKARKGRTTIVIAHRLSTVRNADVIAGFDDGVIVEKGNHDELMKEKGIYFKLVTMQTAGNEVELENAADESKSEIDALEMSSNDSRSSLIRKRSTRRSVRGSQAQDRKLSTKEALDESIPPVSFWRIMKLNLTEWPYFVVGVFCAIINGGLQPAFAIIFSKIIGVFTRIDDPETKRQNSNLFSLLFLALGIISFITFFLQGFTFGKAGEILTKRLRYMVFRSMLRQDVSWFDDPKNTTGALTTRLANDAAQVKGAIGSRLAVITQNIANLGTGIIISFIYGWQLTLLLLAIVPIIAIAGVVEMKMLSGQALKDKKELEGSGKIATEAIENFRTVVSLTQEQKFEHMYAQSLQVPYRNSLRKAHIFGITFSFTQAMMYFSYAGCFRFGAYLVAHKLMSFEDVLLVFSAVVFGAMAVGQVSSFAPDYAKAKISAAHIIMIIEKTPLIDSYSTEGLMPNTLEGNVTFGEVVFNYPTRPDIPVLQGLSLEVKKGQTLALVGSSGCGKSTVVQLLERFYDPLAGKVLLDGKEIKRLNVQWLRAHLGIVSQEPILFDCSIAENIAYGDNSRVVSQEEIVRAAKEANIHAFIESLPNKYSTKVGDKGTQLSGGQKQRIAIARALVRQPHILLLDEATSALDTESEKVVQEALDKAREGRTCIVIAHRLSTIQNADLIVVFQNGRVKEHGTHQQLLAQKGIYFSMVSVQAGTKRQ

As a reminder, the inhibition is the drop in the measured response relative to a control, in per cent. In the case of `CC(CN1c2ccccc2Sc2ccccc21)N(C)C` (stereo unspecified), the period change in assay [1] is 0.14 h (inactive). Besides, the inhibition in assay [2] is -2% (inactive). Besides, the fluorescence ratio (interference) in assay [3] is 1 (inactive). The result in assay [4] was inactive.

In assay [5], `CN(C)C(=O)Oc1ccc[n+](C)c1` displayed an inclusion score of 2. Further, the period change in assay [1] is 0.015 h (inactive). Moreover, the inhibition in assay [2] was -1% (inactive). In addition, in assay [3], the fluorescence ratio (interference) was 1 (inactive). For the same compound, in assay [4], the outcome was inactive.

Consider `CSc1ccc2c(c1)N(CCC1CCCCN1C)c1ccccc1S2` (stereo unspecified), for which, in assay [1], the period change was -0.225 h (inactive). Besides, in assay [2], the inhibition was -3% (inactive). In addition, the fluorescence ratio (interference) in assay [3] was 0.9 (inactive). Moreover, the compound was called inactive in assay [4].

With `NC(=O)N1c2ccccc2C=Cc2ccccc21`, the inclusion score in assay [5] came out at 2. The period change in assay [1] is 0.01 h (inactive). Further, in assay [2], the inhibition was -1% (inactive). Further, the fluorescence ratio (interference) in assay [3] was 1 (inactive). Moreover, in assay [4], the outcome was inactive.

Turning to `NS(=O)(=O)c1cc2c(cc1C(F)(F)F)NC(Cc1ccccc1)NS2(=O)=O` (stereo unspecified), in assay [6], the fluorescence slope change is 16.6% (inactive). Moreover, the inclusion score in assay [5] was 2.

On to `CC(=O)CCCCn1c(=O)c2c(ncn2C)n(C)c1=O`, for which, in assay [6], the fluorescence slope change is 121% (active). This compound registered an inclusion score in assay [5] of 2. For the same compound, the period change in assay [1] was 0.02 h (inactive). Besides, the inhibition in assay [2] was -4% (inactive). Also, the fluorescence ratio (interference) in assay [3] is 1 (inactive). Further, the z-score in assay [7] was -0.728 (inactive). For the same compound, the compound was classed as inactive in assay [4].

On to `O=C(CCCN1CC=C(n2c(=O)[nH]c3ccccc32)CC1)c1ccc(F)cc1`, for which the fluorescence slope change in assay [6] is 53.4% (active). In addition, the z-score in assay [7] was 0.0538 (inactive).

In the case of `CC[N+](C)(C)c1cccc(O)c1`, in assay [6], the fluorescence slope change is 82.5% (active). In assay [5], the inclusion score was 2. The period change in assay [1] was 0.07 h (inactive). In addition, the inhibition in assay [2] is -3% (inactive). The fluorescence ratio (interference) in assay [3] was 1 (inactive). Also, the compound was called inactive in assay [4].

Turning to `CN(C)CCCN1c2ccccc2Sc2ccc(Cl)cc21`, in assay [1], the period change is -0.035 h (inactive). Also, the inhibition in assay [2] was -2% (inactive). Also, the fluorescence ratio (interference) in assay [3] was 1 (inactive). Moreover, in assay [4], the result was inactive.

In assay [5], `O=C1NC(=O)C(c2ccccc2)(c2ccccc2)N1` showed an inclusion score of 2. The period change in assay [1] is 0.02 h (inactive). For the same compound, the inhibition in assay [2] is 1% (inactive). Besides, in assay [3], the fluorescence ratio (interference) was 1 (inactive). Also, the compound was called inactive in assay [4].

Regarding `c1ccc2c(c1)CCCC2C1=NCCN1` (stereo unspecified), in assay [6], the fluorescence slope change was 13.8% (inactive). In addition, the inclusion score in assay [5] was 2. For the same compound, the period change in assay [1] was -0.02 h (inactive). Besides, the inhibition in assay [2] is -3% (inactive). In assay [3], the fluorescence ratio (interference) is 1 (inactive). For the same compound, the compound was called inactive in assay [4].

Compound `C[C@H](CS)C(=O)N1CCC[C@H]1C(=O)O` yielded an inclusion score in assay [5] of 2. In addition, the period change in assay [1] is 0.01 h (inactive). Further, in assay [2], the inhibition is 0% (inactive). For the same compound, the fluorescence ratio (interference) in assay [3] was 1 (inactive). For the same compound, the outcome in assay [4] was inactive.

The compound `Nc1ccc(S(=O)(=O)c2ccc(N)cc2)cc1` returned an inclusion score in assay [5] of 2.

For the compound `CCCCC1=NC2(CCCC2)C(=O)N1Cc1ccc(-c2ccccc2-c2nn[nH]n2)cc1`, the z-score in assay [7] was 0.146 (inactive).

Turning to `CCCNC(=O)NS(=O)(=O)c1ccc(Cl)cc1`, the fluorescence slope change in assay [6] is 6.6% (inactive). The same compound showed an inclusion score in assay [5] of 2. Also, in assay [1], the period change was 0.055 h (inactive). Also, in assay [2], the inhibition is -1% (inactive). The fluorescence ratio (interference) in assay [3] is 1 (inactive). For the same compound, the compound was classed as inactive in assay [4].

Regarding `Cc1nc2ccccn2c(=O)c1CCN1CCC(C(=O)c2ccc(F)cc2)CC1`, in assay [1], the period change was -0.415 h (inactive). In addition, in assay [2], the inhibition is -3% (inactive). Also, the fluorescence ratio (interference) in assay [3] was 1 (inactive). Moreover, the z-score in assay [7] was -1.94 (inactive). For the same compound, the outcome in assay [4] was inactive.

`CN(C)CCCN1c2ccccc2CCc2ccccc21`: the period change in assay [1] is 0.07 h (inactive). The inhibition in assay [2] is -7% (inactive). Moreover, in assay [3], the fluorescence ratio (interference) is 1 (inactive). In addition, in assay [4], the outcome was inactive.

With `CCN(CC)CCOC(=O)C1(C2CCCCC2)CCCCC1`, the period change in assay [1] was 0.005 h (inactive). Further, the inhibition in assay [2] was -4% (inactive). In addition, the fluorescence ratio (interference) in assay [3] is 1 (inactive). For the same compound, the outcome in assay [4] was inactive.

`CCCNC(C)C(=O)Nc1ccccc1C` (stereo unspecified) returned an inclusion score in assay [5] of 2. The period change in assay [1] was -0.13 h (inactive). The inhibition in assay [2] is -1% (inactive). Also, in assay [3], the fluorescence ratio (interference) is 1 (inactive). Besides, the call in assay [4] was inactive.

Take `CCCCNC(=O)NS(=O)(=O)c1ccc(C)cc1`: in assay [5], the inclusion score came out at 2. In addition, the period change in assay [1] is 0 h (inactive). In assay [2], the inhibition is -5% (inactive). Also, the fluorescence ratio (interference) in assay [3] is 1 (inactive). In addition, in assay [4], the call was inactive.

For the compound `CC(C)(C)NCC(O)c1cc(O)cc(O)c1` (stereo unspecified), the fluorescence slope change in assay [6] was 23.2% (inactive). In assay [5], the inclusion score amounted to 2. In addition, in assay [1], the period change was 0.03 h (inactive). Moreover, the inhibition in assay [2] is -2% (inactive). The fluorescence ratio (interference) in assay [3] is 1 (inactive). Also, the result in assay [4] was inactive.

Take `OCCN1CCN(CCCN2c3ccccc3Sc3ccc(Cl)cc32)CC1`: the fluorescence slope change in assay [6] is 181% (active). The period change in assay [1] was -0.035 h (inactive). Further, the inhibition in assay [2] is -1% (inactive). Moreover, in assay [3], the fluorescence ratio (interference) is 1 (inactive). The compound was called inactive in assay [4].

For the compound `CCOC(=O)[C@H](CCc1ccccc1)N[C@@H](C)C(=O)N1Cc2ccccc2C[C@H]1C(=O)O`, the inclusion score in assay [5] came out at 2.5.

On to `Nc1nc(N)c2nc(-c3ccccc3)c(N)nc2n1`, for which, in assay [1], the period change was 0.185 h (inactive). In addition, the inhibition in assay [2] was -2% (inactive). For the same compound, the fluorescence ratio (interference) in assay [3] is 1 (inactive). Moreover, the result in assay [4] was inactive.

For `CC(C)[N+](C)(CCOC(=O)C1c2ccccc2Oc2ccccc21)C(C)C`, the fluorescence slope change in assay [6] is 80.1% (active). The inclusion score in assay [5] was 2. In assay [1], the period change is 0.06 h (inactive). The inhibition in assay [2] is 0% (inactive). In addition, the fluorescence ratio (interference) in assay [3] was 1 (inactive). Also, in assay [4], the compound was classed as inactive.

Take `CCN(CC)CCOC(=O)c1ccc(N)cc1`: in assay [5], the inclusion score is 1.5. In addition, the period change in assay [1] was -0.065 h (inactive). Also, the inhibition in assay [2] is 0% (inactive). The fluorescence ratio (interference) in assay [3] was 1 (inactive). Also, the result in assay [4] was inactive.

For the compound `Cc1ccc(S(=O)(=O)NC(=O)NN2CCCCCC2)cc1`, the fluorescence slope change in assay [6] is 5.1% (inactive). The compound also came in with an inclusion score in assay [5] of 2. Moreover, the period change in assay [1] was 0.08 h (inactive). In addition, in assay [2], the inhibition is -1% (inactive). Also, the fluorescence ratio (interference) in assay [3] is 1 (inactive). For the same compound, the compound was called inactive in assay [4].

For the compound `CC(=O)Nc1nnc(S(N)(=O)=O)s1`, in assay [5], the inclusion score came to 2. Further, the period change in assay [1] was 0.15 h (inactive). Further, in assay [2], the inhibition was -1% (inactive). The fluorescence ratio (interference) in assay [3] is 1 (inactive). The call in assay [4] was inactive.

With `CC(C)NCC(O)c1cc(O)cc(O)c1` (stereo unspecified), the fluorescence slope change in assay [6] was 14.9% (inactive). This compound also returned an inclusion score in assay [5] of 2. Besides, the period change in assay [1] is -0.17 h (inactive). Further, the inhibition in assay [2] is -4% (inactive). Further, the fluorescence ratio (interference) in assay [3] is 0.9 (inactive). In addition, in assay [4], the compound was classed as inactive.

In the case of `CN(C)CCC[C@@]1(c2ccc(F)cc2)OCc2cc(C#N)ccc21`, in assay [7], the z-score is 0.314 (inactive).

For the compound `OC(CCN1CCCCC1)(c1ccccc1)C1CCCCC1` (stereo unspecified), the fluorescence slope change in assay [6] is 66% (active). Further, the period change in assay [1] was 0 h (inactive). The inhibition in assay [2] was 0% (inactive). Moreover, the fluorescence ratio (interference) in assay [3] is 1 (inactive). Besides, the compound was called inactive in assay [4].
